Measured values as given in PubChem BioAssay (NCATS).
Values joined by “and” are separate entries in the source; they are usually repeats but may differ in a detail not shown here. Identical values can stand only once. Inconclusive results are not listed. Unmarked numbers belong to inactive results. Active and inactive are the calls of the source. Unless noted, calls follow the shape of the dose curve; as a rule, active = well fitted activation curve with a large enough effect; inconclusive = small, poorly fitted or top-dose-only effect, or another doubt; inactive = no such curve, though single readings can be large or run the other way. Peptide text beside a SMILES is read from it.

Assay: Cell Proliferation Assay against the TMD8 Cell Line (Caspase readout at 8 hrs) (AID 651713); also: potency is read from the fitted curve at half-maximal effect;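 as to caspase activation: 0% = DMSO and 100% = 9.2 µM bortezomib caspase signal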
Settings: TMD8 lymphoma cells, caspase activation luminescence; series mostly up to 46.1 µM
Method in brief: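 Luminescent caspase 3/7 assay; TMD8 cells, 8 h treatment at 37C, 5% CO2. Normalisation: DMSO 0%, 9.2 uM bortezomib 100%.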

**Q.** Which Potency does the source give for `CCN(CC)CCOc1ccc(Nc2ncc3cc(-c4c(Cl)cccc4Cl)c(=O)n(C)c3n2)cc1` here?
**A.** 26.4 µM (active)

**Q.** Which Potency does the source give for `CC(C)C[C@H](NC(=O)[C@H](Cc1ccccc1)NC(=O)c1cnccn1)B(O)O` here?
**A.** 0.833 µM (active)

**Q.** For `S=c1nc[nH]c2nc[nH]c12`, which Potency is on record?
**A.** inactive

**Q.** For `C[C@@H](N)C1CCC(C(=O)Nc2ccncc2)CC1` (stereo partly drawn), which Potency is on record?
**A.** inactive

**Q.** With `CCOC(=O)C1=C(O)C(=O)N(Cc2ccccc2)C1` as the molecule, how does the Potency read?
**A.** inactive

**Q.** Which Potency does the source give for `Cc1ccc(Nc2nccc(N(C)c3ccc4c(C)n(C)nc4c3)n2)cc1S(N)(=O)=O` here?
**A.** inactive

**Q.** For `Nc1cccc2c1CN(C1CCC(=O)NC1=O)C2=O` (stereo not drawn), which Potency is on record?
**A.** inactive

**Q.** For `Cc1cccc(-c2[nH]ncc2-c2ccc3ncccc3n2)n1`, which Potency is on record?
**A.** inactive

**Q.** With `Cc1nc(Nc2ncc(C(=O)Nc3c(C)cccc3Cl)s2)cc(N2CCN(CCO)CC2)n1` as the molecule, how does the Potency read?
**A.** inactive

**Q.** With `CCN(CCO)CCCC(C)Nc1ccnc2cc(Cl)ccc12` (stereo not drawn) as the molecule, how does the Potency read?
**A.** inactive

**Q.** For `CCOC(=O)C(C)Oc1cccc2c(=O)n(CC(=O)Nc3ccc4c(c3)OCCO4)ccc12` (stereo not drawn), which Potency is on record?
**A.** inactive

Assay: qHTS assay for small molecule agonists of the antioxidant response element (ARE) signaling pathway (AID 651741; active = well fitted activation curve with a large enough effect in the signal ratio; the % refers to the signal ratio; also: potency is read from the fitted curve at half-maximal effect; as to activation: % of control where 0% means no effect)
Settings: HepG2 ARE-bla reporter, beta-lactamase FRET ratio, 16 h; series mostly up to 96 µM
Method in brief: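 Beta-lactamase reporter expression driven by the antioxidant response element in HepG2 cells was detected by fluorescence with LiveBLAzer B/G FRET substrate (2 h, room temperature) following 16 h compound treatment at 37 C.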

**Q.** For `COC(=O)[C@H](Cc1ccccc1)NC(=O)[C@@H](N)CC(=O)O` (H-Asp-Phe-OMe), which Potency is on record?
**A.** inactive

**Q.** For `Cc1ccc(C)c(OCCCC(C)(C)C(=O)O)c1`, which Potency is on record?
**A.** inactive

**Q.** For `CCCc1cc(=O)[nH]c(=S)[nH]1`, which Potency is on record?
**A.** inactive

**Q.** For `COc1c2occc2cc2ccc(=O)oc12`, which Potency is on record?
**A.** inactive

**Q.** For `CCN(CC)C(=S)SSC(=S)N(CC)CC`, which Potency is on record?
**A.** inactive

**Q.** Which Potency does the source give for `CC1(C)NC(=O)N(c2ccc([N+](=O)[O-])c(C(F)(F)F)c2)C1=O` here?
**A.** 54.5 µM (active)

**Q.** With `N[C@@H](Cc1cc(I)c(Oc2cc(I)c(O)c(I)c2)c(I)c1)C(=O)O` as the molecule, how does the Potency read?
**A.** 54.5 µM (active)

**Q.** With `CNC[C@H](O)c1ccc(O)c(O)c1` as the molecule, how does the Potency read?
**A.** 48.6 µM (active)

**Q.** With `CC(=O)Nc1ccc(O)cc1` as the molecule, how does the Potency read?
**A.** inactive

**Q.** For `Nc1ccc(S(N)(=O)=O)cc1`, which Potency is on record?
**A.** inactive

**Q.** For `c1ccc2[nH]c(-c3cscn3)nc2c1`, which Potency is on record?
**A.** inactive

**Q.** With `COc1cc(OC)c(C(=O)CCCN2CCCC2)c(OC)c1` as the molecule, how does the Potency read?
**A.** inactive

**Q.** With `NS(=O)(=O)c1cc(C(=O)O)c(NCc2ccco2)cc1Cl` as the molecule, how does the Potency read?
**A.** inactive

Assay: qHTS assay for small molecule activators of the p53 signaling pathway (AID 651743; active = well fitted activation curve with a large enough effect in the signal ratio, not every such curve was filed as active; the % refers to the signal ratio; also: potency is read from the fitted curve at half-maximal effect; as to activation: % of control where 0% means no effect)
Settings: HCT-116 p53RE-bla, beta-lactamase FRET ratio, 16 h; activation: stronger effect = higher value
Method in brief: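 Here HCT-116 cells with an integrated p53-responsive beta-lactamase gene were incubated with compounds (16 hours, 37 C) after a 5-hour plating period; beta-lactamase activity was detected as fluorescence intensity via B/G FRET substrate.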

**Q.** For `COC(=O)[C@H](Cc1ccccc1)NC(=O)[C@@H](N)CC(=O)O` (H-Asp-Phe-OMe), which activation is on record?
**A.** 0.335% and -1.33%

**Q.** With `CCCc1cc(=O)[nH]c(=S)[nH]1` as the molecule, how does the activation read?
**A.** 0.119% and 0.547%

**Q.** With `COc1c2occc2cc2ccc(=O)oc12` as the molecule, how does the activation read?
**A.** -0.24% and -0.96%

**Q.** With `CCCCC(CC)COC(=O)C(C#N)=C(c1ccccc1)c1ccccc1` (stereo not drawn) as the molecule, how does the activation read?
**A.** -3.23%

**Q.** With `CCN(CC)C(=S)SSC(=S)N(CC)CC` as the molecule, how does the activation read?
**A.** 4.22%

**Q.** With `CS(=O)(=O)OCCCCOS(C)(=O)=O` as the molecule, how does the activation read?
**A.** 1.64% and 0.944% and -3.49%

**Q.** Which activation does the source give for `CC1(C)NC(=O)N(c2ccc([N+](=O)[O-])c(C(F)(F)F)c2)C1=O` here?
**A.** 15.1%

**Q.** For `CN(C)c1ccc2nc3ccc(=[N+](C)C)cc-3sc2c1`, which Potency is on record?
**A.** 20 µM (active)

**Q.** Which activation does the source give for `CNC[C@H](O)c1ccc(O)c(O)c1` here?
**A.** 1.2%

**Q.** Which activation does the source give for `Nc1ccc(S(N)(=O)=O)cc1` here?
**A.** -2.72%

**Q.** Which activation does the source give for `COc1cc(OC)c(C(=O)CCCN2CCCC2)c(OC)c1` here?
**A.** -0.273%

**Q.** For `Nc1nc(Cl)nc2c1ncn2[C@H]1C[C@H](O)[C@@H](CO)O1`, which Potency is on record?
**A.** 0.501 µM (active)

**Q.** With `O=c1c(O)c(-c2ccc(O)cc2O)oc2cc(O)cc(O)c12` as the molecule, how does the activation read?
**A.** -1.48%

Assay: qHTS assay for small molecule activators of the nuclear factor-kappa B (NF-kB) signaling pathway (AID 651749; active = well fitted activation curve with a large enough effect in the signal ratio; the % refers to the signal ratio; also: % of control where 0% means no effect)
Settings: NF-kB-bla ME-180 cells, beta-lactamase FRET ratio, 16 h; stronger effect = higher value
Method in brief: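 Beta-lactamase reporter expression, controlled by NF-kB response elements in ME-180 cells, was quantified fluorometrically via FRET disruption; cells at 2,000/well had been incubated with 23 nL test compound for 16 hr.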

**Q.** Which activation does the source give for `COC(=O)[C@H](Cc1ccccc1)NC(=O)[C@@H](N)CC(=O)O` (H-Asp-Phe-OMe) here?
**A.** -1.39% and -0.748%

**Q.** For `Cc1ccc(C)c(OCCCC(C)(C)C(=O)O)c1`, which activation is on record?
**A.** -1.25% and -0.0385%

**Q.** Which activation does the source give for `CCCCC(CC)COC(=O)C(C#N)=C(c1ccccc1)c1ccccc1` (stereo not drawn) here?
**A.** 0.0169%

**Q.** With `CCN(CC)C(=S)SSC(=S)N(CC)CC` as the molecule, how does the activation read?
**A.** 0.724%

**Q.** With `N[C@@H](Cc1cc(I)c(Oc2cc(I)c(O)c(I)c2)c(I)c1)C(=O)O` as the molecule, how does the activation read?
**A.** 8.63%

**Q.** Which activation does the source give for `Cc1cc(O)c2c(c1)C(=O)c1cc(O)cc(O)c1C2=O` here?
**A.** 0.85% and -1.63%

**Q.** For `c1ccc2[nH]c(-c3cscn3)nc2c1`, which activation is on record?
**A.** -1.73% and -1.48%

**Q.** For `COc1cc(OC)c(C(=O)CCCN2CCCC2)c(OC)c1`, which activation is on record?
**A.** -0.152%

**Q.** Which activation does the source give for `NS(=O)(=O)c1cc(C(=O)O)c(NCc2ccco2)cc1Cl` here?
**A.** -1.24% and -2.58%

**Q.** For `Nc1nc(Cl)nc2c1ncn2[C@H]1C[C@H](O)[C@@H](CO)O1`, which activation is on record?
**A.** 0.321%

Assay: qHTS assay for small molecule disruptors of the mitochondrial membrane potential - 1 hr assay (AID 651754; calls by dose curve; also: nearly all actives have a fitted effect of over 35% in size; also: potency is read from the fitted curve at half-maximal effect)
Settings: series mostly up to 92.2 µM
Method in brief: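 In this qHTS format, a 1 hr compound treatment of HepG2 cells precedes Mito-MPS staining, and membrane potential is judged from aggregate (red) against monomer (green) fluorescence intensity.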

**Q.** With `Cc1ccc(C)c(OCCCC(C)(C)C(=O)O)c1` as the molecule, how does the Potency read?
**A.** inactive

**Q.** With `COc1c2occc2cc2ccc(=O)oc12` as the molecule, how does the Potency read?
**A.** inactive

**Q.** For `CS(=O)(=O)OCCCCOS(C)(=O)=O`, which Potency is on record?
**A.** inactive

**Q.** With `CN(C)c1ccc2nc3ccc(=[N+](C)C)cc-3sc2c1` as the molecule, how does the Potency read?
**A.** 3.76 µM (active)

**Q.** With `Nc1ccc(S(N)(=O)=O)cc1` as the molecule, how does the Potency read?
**A.** inactive

**Q.** For `NS(=O)(=O)c1cc(C(=O)O)c(NCc2ccco2)cc1Cl`, which Potency is on record?
**A.** inactive
